# CF NFkB block = inhibitors of cystic fibrosis induced NF-kB. AID 588850. KKLEB NF-kB-GFP reporter, PAF-induced, GFP fluorescence overnight. 360,000 tested, 0.86% active. inhibition, % at 5 µM;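 active = at least 50% inhibition at 5 µM, scaled per plate between neutral and stimulator controls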;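 also: PAF is a Pseudomonas aeruginosa culture filtrate used as stimulus; plate controls were PAF-stimulated DMSO wells for no effect and unstimulated DMSO wells for full effect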
# HIF-2a block = inhibitors of HIF-2a. 786-0 RCC cells HIF-2a reporter, luciferase luminescence, overnight. inhibition, % at 18.8 µM. 360,000 tested, 0.72% active;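 active = inhibition of the luminescence signal of 40% or more relative to plate controls, in a single-dose primary screen at 18.75 µM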
# Peg3 promoter = reduces Peg3 promoter-driven luciferase expression in HeLa; HeLa PEG-Prom luciferase reporter, luminescence, overnight; inhibition, % at 20 µM; 360,000 tested, 1.7% active; AID 588405;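 active = inhibition of at least 50% at 20 µM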
# TWEAK Fn14 block = blocks TWEAK-Fn14 interaction in a reporter cell assay. TWEAK-stimulated Fn14 reporter cells, luciferase luminescence, 8 h. inhibition, % at 10 µM. 360,000 tested, 2% active. AID 1159606; in the data active = inhibition above about 50%
# KKLEB cytotox = CF airway cell cytotoxicity counter-screen | KKLEB CF airway cells viability, ATPlite luminescence, overnight; stronger effect = lower value; cells stimulated with P. aeruginosa culture filtrate | activity change (cytotoxicity), % at 5 µM | 360,000 tested, 0.36% active | AID 602141;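 active = corrected activity change at or below -50% at 5 µM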
# TROY NFkB inh = inhibitors of TROY-dependent NF-kB signaling. Q293 LMP1-TROYcd NF-kB luciferase reporter, 4 h. inhibition, % at 10 µM. 360,000 tested, 0.98% active. AID 1347056;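 active = compounds whose plate-normalised and pattern-corrected inhibition of the luciferase reporter signal at the single screening dose is 50% or more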
# Mdm2-MdmX confirm = confirmation of inhibitors of human Mdm2/MdmX interaction, set 2 | shares compounds with HIF-2a block | 740 tested, 99% active | inhibition, % at 8 µM | SaOS-2 split-luciferase Mdm2/MdmX complementation, luminescence;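 active = mean inhibition of the luminescence signal across two replicates at or above 26 percent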
# Target sequence (O15151 whole entry, looked up): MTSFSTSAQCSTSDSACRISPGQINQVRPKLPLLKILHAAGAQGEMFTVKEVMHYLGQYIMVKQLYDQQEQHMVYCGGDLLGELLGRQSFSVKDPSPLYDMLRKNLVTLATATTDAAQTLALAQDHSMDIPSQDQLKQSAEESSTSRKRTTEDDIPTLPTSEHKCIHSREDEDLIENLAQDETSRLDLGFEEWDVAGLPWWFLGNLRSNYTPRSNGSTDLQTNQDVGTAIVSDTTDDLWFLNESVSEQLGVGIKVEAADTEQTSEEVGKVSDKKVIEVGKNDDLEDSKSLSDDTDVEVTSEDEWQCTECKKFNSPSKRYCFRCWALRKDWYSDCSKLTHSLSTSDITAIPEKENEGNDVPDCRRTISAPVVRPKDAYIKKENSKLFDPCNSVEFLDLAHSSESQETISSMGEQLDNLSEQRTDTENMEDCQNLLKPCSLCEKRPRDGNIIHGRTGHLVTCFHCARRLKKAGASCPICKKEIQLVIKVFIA
# Target sequence (Q00987 whole entry, looked up): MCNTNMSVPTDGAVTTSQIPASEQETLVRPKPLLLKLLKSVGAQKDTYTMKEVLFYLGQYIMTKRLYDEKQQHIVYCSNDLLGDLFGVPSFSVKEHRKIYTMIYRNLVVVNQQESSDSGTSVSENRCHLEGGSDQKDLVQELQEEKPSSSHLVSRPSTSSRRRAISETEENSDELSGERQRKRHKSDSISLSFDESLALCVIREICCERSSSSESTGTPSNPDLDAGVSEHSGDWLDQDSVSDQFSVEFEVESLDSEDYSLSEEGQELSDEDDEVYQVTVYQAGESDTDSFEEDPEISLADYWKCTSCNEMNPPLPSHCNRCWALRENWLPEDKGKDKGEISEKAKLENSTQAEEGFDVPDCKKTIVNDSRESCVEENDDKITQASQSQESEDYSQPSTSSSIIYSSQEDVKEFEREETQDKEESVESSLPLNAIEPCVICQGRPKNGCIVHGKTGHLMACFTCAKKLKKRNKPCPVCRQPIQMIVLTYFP
# HIF-2a conf = HIF-2a inhibition, single concentration confirmation. 1,800 tested, 56% active. inhibition, % at 18.8 µM. shares compounds with HIF-2a block. AID 651580. 786-0 RCC cells, HIF-2a luciferase reporter luminescence, overnight;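 active = mean inhibition across four replicates of at least 40 percent at the single tested concentration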
# HIF-1a counter = HIF-1a inhibition counter-screen for HIF-2a hits. inhibition, % at 18.8 µM. 1,800 tested, 72% active. MiaPaCa-2 HIF-1a luciferase reporter, desferoxamine, overnight. shares compounds with HIF-2a block;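 active = mean inhibition of the reporter signal across four replicates at the single tested dose of 50% or more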
# * hit, by the source's call; . = no result given. Hits are enriched below; roughly 4% of the tested compounds scored in any of these assays.
SMILES,CF NFkB block,HIF-2a block,Peg3 promoter,TWEAK Fn14 block,KKLEB cytotox,TROY NFkB inh,HIF-2a conf,HIF-1a counter,others
CC[C@]12C=CCN3CCC4(c5cc(Br)c(OC)cc5N(C)C4[C@@](O)(C(=O)OC)[C@@H]1OC(C)=O)C32 (stereo partly specified),16,40*,12,-2,-18,0,-4,15,
CCCNC(=O)N1[C@H]2CC[C@@H]1C(C(=O)OC)=C(c1cccc(C#N)c1)C2,-37,8,2,8,5,-22,.,.,
CN(C)CCSC1c2ccccc2CSc2ccccc21 (stereo unspecified),24,8,9,13,-12,-8,.,.,
C=C1C(=O)OC2C1CCC(C)C1(O)C=CC(=O)C21C (stereo unspecified),50,47*,106*,66*,-14,-17,13,99*,
CC1CN2C(=O)C1(c1ccccc1)C(=O)NC2=S (stereo unspecified),8,9,-6,1,1,2,.,.,
C=C1C(=O)[C@@]23C[C@H]4[C@@H]5[C@@]6(C)CCC[C@@]57[C@@H]2[C@@H](O)[C@@H]1C[C@H]3[C@H]7N4C6,74*,69*,93*,50,2,16,.,.,Mdm2-MdmX confirm=101*
CC1=CC2OC3CC4OC(=O)C=CC=CC(=O)OCCC(C)C(O)C(=O)OCC2(CC1)C4(C)C31CO1 (stereo unspecified),90*,75*,97*,101*,-20,85*,71*,103*,
CC1=CC2OC3CC4OC(=O)C=CC=CC(C(C)O)OCC(O)C5(C)OC5C(=O)OCC2(CC1O)C4(C)C31CO1 (stereo unspecified),96*,78*,102*,99*,-48,83*,66*,106*,
CSCCC(c1nnnn1C1CCCC1)N1CCC(n2c(=O)[nH]c3ccccc32)CC1 (stereo unspecified),1,-17,27,-3,-4,6,.,.,
Cc1nc2cc(-c3ccccc3)nn2c(C)c1CCC(=O)N1CCC2(CC1)OCCO2,2,70*,-41,5,-6,-8,81*,36,
CC1CCOC(=O)C=CC=CC(=O)OC2CC3OC4C5OC5(C)C(O)CC4(COC(=O)C1O)C2(C)C31CO1 (stereo unspecified),90*,67*,99*,103*,-9,86*,56*,103*,
O=c1[nH]c2ccccc2n1C1CCN(C(CCc2ccccc2)c2nnnn2Cc2ccccc2)CC1 (stereo unspecified),84*,67*,97*,94*,-82*,71*,-20,105*,
CC(=O)O[C@H]1[C@H]2O[C@]23[C@@H]2CC[C@]4(O)C[C@@H](O)CC[C@]4(C)C2CC[C@]3(C)[C@H]1c1ccc(=O)oc1 (stereo partly specified),82*,76*,101*,83*,-54*,56*,43*,106*,Mdm2-MdmX confirm=87*
CCOC(=O)[C@]12Cc3cc(C)ccc3[C@H]1N(C1CCCCC1)C(=O)c1ccccc12,.,88*,.,69*,.,44,97*,106*,
COc1ccc(/C=C/C(=O)c2c(O)n(CCC3=CCCCC3)c(=O)[nH]c2=O)cc1,-18,53*,7,46,2,16,33,65*,
CCN1CCN(S(=O)(=O)c2ccc(Cl)c(C(=O)Nc3ccc(C(=O)N(CC)CC)cc3)c2)CC1,-63,4,-4,4,38,13,.,.,
O=C(Nc1cccc(C(F)(F)F)c1)OC1CN2CCC1CC2 (stereo unspecified),-4,12,20,5,-2,3,.,.,
Brc1ccc(Oc2cc(Br)c(Br)cc2Br)c(Br)c1,17,-10,-11,6,-2,-11,.,.,
Cc1cc([N+](=O)[O-])c2ccccc2[n+]1[O-],-8,48*,108*,4,-12,-31,.,.,Mdm2-MdmX confirm=103*
COc1cc([N+](=O)[O-])c2ncccc2c1[N+](=O)[O-],28,43*,48,33,-2,8,1,78*,
C[C@H]1[C@@H](OS(=O)(=O)O)C[C@@H]2C[C@H]([C@@H](O)c3cc(=O)[nH]c(=O)[nH]3)NC3=NC[C@H]1N32,76*,54*,97*,60*,-10,25,23,105*,
c1ccc(-n2ccnc2)cc1,5,11,-11,-13,9,-3,.,.,
COC(=O)C1=C(c2cc3ccccc3o2)C[C@@H]2CC[C@H]1N2C(=O)NC(C)C,-4,14,5,-6,14,-14,.,.,
CCOC(=O)[C@]12Cc3c(cc(OC)c(OC)c3OC)[C@H]1N(C1CCCCC1)C(=O)c1ccccc12,.,76*,.,48,.,45,90*,105*,
C[C@H]1CC[C@@H]2[C@@H](C)[C@H]3[C@H](C[C@H]4[C@@H]5CC=C6C[C@@H](O[C@@H]7O[C@H](CO)[C@H](O)[C@H](O[C@@H]8O[C@H](CO)[C@@H](O)[C@H](O)[C@H]8O)[C@H]7O[C@@H]7O[C@@H](C)[C@H](O)[C@@H](O)[C@H]7O)CC[C@]6(C)[C@H]5CC[C@]34C)N2C1,-2,87*,32,4,8,-8,31,68*,
O=[N+]([O-])c1ccc(Cl)cc1,9,-4,0,-7,0,18,.,.,
CC1CCC[C@H](O)CCCCCc2cc(O)cc(O)c2C(=O)O1 (stereo partly specified),30,7,15,-6,0,-5,.,.,
CCCNc1nc(OC)nc(N2CC3CC(C2)c2cccc(=O)n2C3)n1 (stereo unspecified),-7,7,6,3,9,-13,.,.,
C=C1C(=O)OC2CC(C)C3C=CC(=O)C3(C)C(O)C12 (stereo unspecified),96*,86*,106*,102*,-62*,26,94*,100*,
CCOC(=O)[C@]12Cc3ccc(C)cc3[C@H]1N(C1CCCCC1)C(=O)c1ccccc12,.,81*,.,92*,.,51*,96*,98*,

# Bioassay records as filed in PubChem BioAssay.
